Screening data deposited in PubChem BioAssay by Broad Institute.
The list is not random: actives were taken first. Their share in the collection is about 7.7%.
PD-1 reverse act: activators reversing PD-1 mediated T-cell inhibition, primary screen, luminescence, primary human CD4 T cells, PD-L1 beads; 29,000 tested, under 10 active; AID 2316, 2010; CellTiter-Glo 96 h; activation, % (test concentration not listed); call rule not given here;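 further: 0% = median vehicle wells and 100% = positive control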
Hedgehog inh: Hedgehog pathway signaling inhibitors, primary screen, luminescence, Shh-LIGHT2 cells, Gli-luciferase. inhibition, % (no concentration beside the values). 22,000 tested, 2.1% active. AID 2313, 2010. Shh-LIGHT2 Gli-luciferase reporter, 30 h;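 active means mean inhibition across valid replicates above about 65%, limit read from the data; inconclusive means mean under the limit, yet half or more replicates past it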;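 further: pathway switched on by Shh-conditioned medium diluted 1 in 25 in low serum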
NOMO-1 viab: NOMO-1 AML cell viability reduction, primary screen, STK33 inhibitor project, CellTiter-Glo luminescence | NOMO-1 AML viability, 72 h | inhibition, % (concentration not given with the values) | 37,000 tested, 7.5% active; in the data active means inhibition above about 80%; inconclusive means no clear call, values can overlap the other calls
Starred values were filed as active, the others as inactive; ? = inconclusive; . = no result given.

SMILES | PD-1 reverse act | Hedgehog inh | NOMO-1 viab
C[C@H]1CN([C@@H](C)CO)C(=O)c2cc(NC(=O)Nc3ccc(C(F)(F)F)cc3)ccc2O[C@H]1CN(C)Cc1ccc(-c2ccccc2)cc1 | -6 | 11 | 117*
Cc1cc(C)c(C#N)c(Sc2ncnc3c2nnn3Cc2ccccc2)n1 | -7 | . | 116*
Cc1cccc(NC(=O)CSc2nnc(-c3cccnc3)n2-c2ccccc2)c1C | 1 | . | 12
C[C@H](CO)N1C[C@H](C)[C@@H](CN(C)Cc2ccncc2)Oc2c(NC(=O)c3cnccn3)cccc2C1=O | . | 70* | 7
Cc1sc(NC(=O)c2cc(-c3cccnc3)nc3ccc(Cl)cc23)c(C(N)=O)c1-c1ccccc1 | . | . | 29
CCOC(=O)CCCSc1nc2c(c(C(F)(F)F)c1C#N)CC(C)CC2 (configuration not stated) | 0 | . | -4
COc1ccc(Cn2c(-c3nonc3NC(C)=O)nc3ccccc32)cc1 | -1 | . | 45
O=C1NC(=O)C2(COC(c3ccccc3)OC2)S1 (configuration not stated) | 0 | -33 | 25
O=C(C1CCCO1)N1N=C(c2c(-c3ccccc3)c3cc(Cl)ccc3[nH]c2=O)CC1c1ccco1 (configuration not stated) | -4 | . | 93*
C[C@@H]1CN([C@H](C)CO)C(=O)c2cc(NS(=O)(=O)c3ccc(F)cc3)ccc2O[C@@H]1CN(C)Cc1ccc(Oc2ccccc2)cc1 | -1 | . | 86*
CCN1C2=C(C(=O)CCC2)C(c2cccc(O)c2)C2=C1CCCC2=O | 0 | 1 | -1
COc1ccccc1NC(=O)C1C=C2C=CC=CC2OC1=Nc1ccccc1F (configuration not stated) | 0 | 11 | 40
Cc1cc(Br)c2c(c1)C(O)(CC(=O)c1ccco1)C(=O)N2C (configuration not stated) | -5 | . | 122*
C[C@@H]1CN([C@H](C)CO)C(=O)c2cccc(NC(=O)Nc3ccc(C(F)(F)F)cc3)c2O[C@@H]1CN(C)Cc1ccc(Oc2ccccc2)cc1 | . | -3 | 107*
Cc1cc(Br)ccc1NC(=O)CCCN1C(=O)c2ccccc2C1=O | 2 | . | 4
C[C@@H]1CCCCO[C@@H](CN(C)C(=O)Nc2cccc3ccccc23)[C@@H](C)CN([C@H](C)CO)C(=O)c2cc(NS(=O)(=O)c3ccc(Cl)cc3)ccc2O1 | . | -3 | 102*
C[C@@H]1OC(OC[C@H]2O[C@@H](Oc3cc(O)c4c(=O)cc(-c5ccc(O)c(O)c5)oc4c3)[C@H](O)[C@@H](O)[C@@H]2O)[C@H](O)[C@H](O)[C@H]1O (some centres not stated) | 0 | -25 | -5
C[C@H](CO)N1C[C@H](C)[C@H](CN(C)S(=O)(=O)c2ccc(F)cc2)Oc2c(NC(=O)Nc3cccc4ccccc34)cccc2C1=O | -3 | 75* | 72
CC(NS(=O)(=O)c1ccc(Cl)cc1)C(=O)Nc1ccc(Oc2ccccc2)cc1 (configuration not stated) | 0 | . | 37
COc1ccc(S(=O)(=O)Nc2cccc3c2O[C@@H](CN(C)Cc2ccc(C(=O)Nc4ccccc4N)cc2)[C@H](C)CN([C@@H](C)CO)C3=O)cc1 | 1 | . | 55
O=C(CSc1nnc(-c2ccc(Cl)cc2)o1)c1cccc([N+](=O)[O-])c1 | -2 | . | 36
C[C@H]1CN([C@@H](C)CO)C(=O)Cc2cc(NC(=O)Nc3ccc(C(F)(F)F)cc3)ccc2O[C@@H]1CN(C)S(=O)(=O)c1ccc(F)cc1 | . | 24 | 69
Cc1sc(NC(=O)COc2ccc(Cl)cc2Cl)c(C(N)=O)c1C | . | . | 46
CCCN1C(=O)C(O)(CC(=O)c2ccc(OC)c([N+](=O)[O-])c2)c2cc(Br)ccc21 (configuration not stated) | -12 | . | 113*
COc1ccc(NC(=O)Nc2ccc3c(c2)C(=O)N([C@@H](C)CO)C[C@H](C)[C@H](CN(C)Cc2ccc4c(c2)OCO4)O3)cc1 | 1 | -34 | 98*
SMILES | PD-1 reverse act | Hedgehog inh | NOMO-1 viab
Cc1ccc(S(=O)(=O)Nc2cccc3c2O[C@@H](CN(C)Cc2ccc(C(F)(F)F)cc2)[C@@H](C)CN([C@@H](C)CO)C3=O)cc1 | -1 | 7 | 17
C=C(C)C(=O)O[C@@H]1C2=C(C)C(=O)OC2(O)CC23OC2CC[C@H](C)[C@@]13C (some centres not stated) | 0 | 5 | 23
COc1ccc(CN(C)C[C@@H]2Oc3ccc(NC(=O)Nc4ccc(C(F)(F)F)cc4)cc3CC(=O)N([C@H](C)CO)C[C@H]2C)cc1 | -1 | -35 | 18
C[C@@H]1CN([C@H](C)CO)C(=O)c2cccc(NC(=O)Nc3ccc(C(F)(F)F)cc3)c2O[C@@H]1CN(C)Cc1ccccc1 | -6 | 35 | 75
COc1ccc(NC(=O)N(C)C[C@@H]2Oc3ccc(NS(=O)(=O)c4cn(C)cn4)cc3CC(=O)N([C@H](C)CO)C[C@H]2C)cc1 | 0 | 72* | 7
Cc1cccc(OCC(=O)Nc2cccc(-c3nc4cc(C)ccc4o3)c2)c1 | . | . | 5
NNC(=O)c1cc2c(s1)-c1ccccc1CC2 | -22 | -64 | 42
CC(C)CCNC(=O)c1cccc2c1-c1ccccc1C2=O | 0 | 26 | 20
Cc1cc(OCC(=O)Nc2cccc3ncccc23)cc(C)c1Cl | 1 | . | 25
CC(C)N(Cc1nc(-c2ccccc2Cl)no1)C(=O)c1ccccc1-c1ccccc1 | . | . | 36
COC(=O)c1ccccc1NC(=O)c1cccc(NC(=O)COc2cc(C)c(Cl)c(C)c2)c1C | . | . | 102*
O=C(CC1(O)C(=O)N(Cc2ccccc2)c2ccc(Cl)cc21)c1ccc2c(c1)OCCO2 (configuration not stated) | 1 | . | 26
Cc1c(C)c(C)c(S(=O)(=O)N2CCCC2)c(C)c1C | -2 | 49 | 63
O=C(O)CCC(=O)N=S(c1ccccc1)c1ccccc1 | 1 | -12 | 63
C[C@@H]1CN([C@H](C)CO)C(=O)Cc2cc(NC(=O)Nc3cccc4ccccc34)ccc2O[C@@H]1CN(C)Cc1ccccc1 | -1 | 40 | 88*
Cc1ccc(C(=O)Cn2c3c(sc2=N)CCCC3)cc1 | . | 76* | 41
CCOC(=O)c1cc(C#N)c(Nc2ccccc2OC)nc1C(F)(F)F | 4 | -30 | 23
C[C@H](CO)N1C[C@H](C)[C@@H](CN(C)Cc2ccc(C(=O)Nc3ccccc3N)cc2)Oc2ccc(NC(=O)Nc3ccc(F)cc3)cc2C1=O | 0 | . | 31
O=C(O)C(Cc1ccsc1)c1ccccc1 (configuration not stated) | 1 | . | -10
COc1ccc(C[C@H](N)C(=O)N[C@@H]2[C@@H](CO)OC(n3cnc4c(N(C)C)ncnc43)[C@@H]2O)cc1 (some centres not stated) | . | 93* | 108*
COc1ccc(NC(=O)CCSc2nnc3scc(-c4ccc(C)cc4)n23)cc1 | -1 | . | 8
COc1ccc(OC)c(NC(=O)COc2ccc(C(=O)Nc3ccc(C)cc3)cc2)c1 | 1 | . | 4
